Experimental findings from PubChem BioAssay are described below.

The other results are listed elsewhere or left out. Calls of active or inactive are those of the source.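 The calls were made as follows, unless noted: active = mean inhibition above about 50% in the one-dose retest (limit read from the data); inactive = the rest.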 Some results are limits rather than exact numbers.

Assay [1] addresses Sentrin-specific protease 8 (Homo sapiens) (UniProt Q96LD8). The experiment in a line: human SENP8 peptidase blockers, hit retest – biochemical, luminescence, single concentration, confirmation (AID 488912;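 active = mean inhibition across replicates above about 50%, limit read from the data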). The note with it: Recombinant SENP8, Z-RLRGG-aminoluciferin luminescence, 60 min; at 12.5 µM; stronger effect = higher value.
Assay [2] has as its target Sentrin-specific protease 6 (Homo sapiens) (UniProt Q9GZR1). Kind of assay: inhibition of human SENP6 catalytic domain – biochemical, luminescence, single concentration, confirmation (AID 488915). The note with it: recombinant SENP6, Z-RLRGG-aminoluciferin luminescence; at 12.5 µM; stronger effect = higher value.
Assay [3] deals with Sentrin-specific protease 7 (Homo sapiens) (UniProt Q9BQF6). Kind of assay: human SENP7 peptidase blockers, hit retest – biochemical, luminescence, single concentration, confirmation (AID 488917). The note with it: recombinant SENP7, Z-RLRGG-aminoluciferin luminescence, 40 min; at 12.5 µM; stronger effect = higher value.
Sentrin-specific protease 7 (Homo sapiens), sequence (Q9BQF6 706-1050 limits assumed): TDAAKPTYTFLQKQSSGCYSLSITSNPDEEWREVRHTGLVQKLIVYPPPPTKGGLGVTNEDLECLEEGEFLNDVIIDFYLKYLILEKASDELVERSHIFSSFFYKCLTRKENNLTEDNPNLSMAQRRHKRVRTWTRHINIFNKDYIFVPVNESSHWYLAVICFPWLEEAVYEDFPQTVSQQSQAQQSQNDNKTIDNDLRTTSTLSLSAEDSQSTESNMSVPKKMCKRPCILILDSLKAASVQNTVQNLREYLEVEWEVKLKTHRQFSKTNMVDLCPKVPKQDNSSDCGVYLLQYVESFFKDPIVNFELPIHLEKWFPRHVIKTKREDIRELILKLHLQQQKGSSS
The target of a further assay is Caspase-3 (Homo sapiens) (UniProt P42574). Kind of assay: human caspase-3 activity blockade, out-of-family – biochemical, single concentration, selectivity assay for SENP inhibitor project, confirmation (AID 488918;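 active = mean inhibition above about 50%, limit read from the data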;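 also: plate controls were enzyme with DMSO for no effect and wells without caspase-3 for full effect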). The note with it: purified caspase-3, Z-DEVD-aminoluciferin luminescence, 60 min; at 12.5 µM; stronger effect = higher value.
Caspase-3 (Homo sapiens), sequence (P42574 28-227 limits assumed): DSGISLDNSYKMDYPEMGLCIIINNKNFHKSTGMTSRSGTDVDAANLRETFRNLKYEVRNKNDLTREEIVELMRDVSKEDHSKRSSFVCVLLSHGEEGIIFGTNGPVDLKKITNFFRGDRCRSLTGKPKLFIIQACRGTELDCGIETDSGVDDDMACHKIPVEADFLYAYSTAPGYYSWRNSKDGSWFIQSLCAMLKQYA
A short description of assay [4]: Ultra-Glo luciferase signal interference – biochemical, single concentration, SENP8 reaction pre-completed, artefact control for SENP inhibitor project, confirmation (AID 488919;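 active = mean inhibition above about 50% when retested at one dose, limit read from the data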;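 also: plate controls were DMSO wells with completed reaction for no effect and substrate without enzyme for full effect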). The note with it: Pre-incubated SENP8/Z-RLRGG-aminoluciferin, luciferase luminescence interference; at 12.5 µM; stronger effect = higher value.
Assay [5] is described as follows: apoptosome-driven caspase-3 activation blockers – biochemical, fluorescence, DEVD-Rh110, 20 µM, confirmation (AID 504614;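 active = mean inhibition of at least 40% at 20 µM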;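 also: plate controls were DMSO wells for no effect and DEVD-CHO caspase inhibitor control wells for full effect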). The note with it: reconstituted apoptosome, caspase-3 DEVD-Rh110 fluorescence; at 20 µM; stronger effect = higher value.
Assay [6] can be described thus: detection-step artefacts after completed caspase reaction – biochemical, fluorescence, Rh110, 20 µM, artefact control for Apaf-1 inhibitor project, confirmation (AID 504615;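 active = signal rise of 40% or more at 20 µM, treated as a fluorescence artifact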). The note with it: quenched caspase reaction, at 20 µM, stronger effect = higher value.
Assay [7] can be described thus: fluorescence interference of Apaf-1 inhibitor hits, dose response, artefact control for Apaf-1 inhibitor project (AID 588538; call rule not given here). The note with it: fluorescence interference counterscreen, Apaf-1 assay format. On the technique in general: A counterscreen serves to expose hits that act by an unwanted route or on another target.
The target of assay [8] is Protein Mdm4 (Homo sapiens) + E3 ubiquitin-protein ligase Mdm2 (Homo sapiens) (UniProt O15151+Q00987). Kind of assay: human Mdm2/MdmX binding disruption – cell-based, luminescence, single concentration, set 2, confirmation (AID 504601;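 active = mean inhibition of the luminescence signal across two replicates at or above 26 percent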). The note with it: SaOS-2 split-luciferase Mdm2/MdmX complementation, at 8 µM, stronger effect = higher value.
Protein Mdm4 (Homo sapiens) + E3 ubiquitin-protein ligase Mdm2 (Homo sapiens), sequence (O15151 whole entry, looked up): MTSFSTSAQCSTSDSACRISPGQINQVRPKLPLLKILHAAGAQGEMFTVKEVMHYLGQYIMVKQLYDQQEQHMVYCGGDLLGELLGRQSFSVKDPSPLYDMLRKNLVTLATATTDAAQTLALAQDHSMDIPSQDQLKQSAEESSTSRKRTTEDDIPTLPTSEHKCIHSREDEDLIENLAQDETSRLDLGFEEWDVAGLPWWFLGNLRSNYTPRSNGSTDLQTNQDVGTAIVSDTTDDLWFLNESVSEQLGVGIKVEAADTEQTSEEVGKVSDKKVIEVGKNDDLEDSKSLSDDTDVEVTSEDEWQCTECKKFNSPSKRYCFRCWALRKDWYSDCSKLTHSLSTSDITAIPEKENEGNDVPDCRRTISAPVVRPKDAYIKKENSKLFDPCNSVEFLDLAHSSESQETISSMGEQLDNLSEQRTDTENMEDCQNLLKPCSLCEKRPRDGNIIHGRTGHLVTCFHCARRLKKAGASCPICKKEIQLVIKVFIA
Protein Mdm4 (Homo sapiens) + E3 ubiquitin-protein ligase Mdm2 (Homo sapiens), sequence (Q00987 whole entry, looked up): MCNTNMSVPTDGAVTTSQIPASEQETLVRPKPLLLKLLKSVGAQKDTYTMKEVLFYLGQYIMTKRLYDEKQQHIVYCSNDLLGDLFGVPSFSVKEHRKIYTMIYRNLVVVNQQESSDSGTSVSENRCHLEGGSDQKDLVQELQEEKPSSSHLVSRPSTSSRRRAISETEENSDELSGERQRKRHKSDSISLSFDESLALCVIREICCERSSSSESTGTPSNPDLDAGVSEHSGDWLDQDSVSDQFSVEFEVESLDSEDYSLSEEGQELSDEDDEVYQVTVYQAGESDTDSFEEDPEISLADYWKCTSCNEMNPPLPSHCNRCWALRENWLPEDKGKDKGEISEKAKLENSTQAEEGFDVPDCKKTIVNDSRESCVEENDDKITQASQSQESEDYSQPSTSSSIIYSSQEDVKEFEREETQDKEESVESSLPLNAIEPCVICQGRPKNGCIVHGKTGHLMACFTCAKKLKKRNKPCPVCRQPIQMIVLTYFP
Assay [9] addresses Tumor necrosis factor receptor superfamily member 10B (Homo sapiens) (UniProt O14763). The experiment in a line: viability loss of caspase-8 NB7 cells with TRAIL – with/without TRAIL, luminescence panel, confirmation (AID 651596; in the data active = activity above about 50%). The note with it: NB7 neuroblastoma + caspase-8, TRAIL sensitization, NB7 Caspase-8, with TRAIL, mean of runs, at 10 µM, stronger effect = higher value.
Assay in assay [10]: as above
The note with it: NB7 neuroblastoma + caspase-8, without TRAIL, NB7 Caspase-8, without TRAIL, mean of runs, at 10 µM.

The target in assay [11] is Carboxy-terminal domain RNA polymerase II polypeptide A small phosphatase 1 (Homo sapiens) (UniProt Q9GZU7). Kind of assay: SCP1 melting temperature change from compounds – biophysical, differential scanning fluorimetry, orthogonal assay for Scp-1 inhibitor project, confirmation (AID 540329;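 active = substances whose mean melting-temperature shift, as a percentage of the reference inhibitor's shift, reaches about 5.3%, limit read from the data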;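 also: 0% = Tm of DMSO wells and 100% = Tm with sodium orthovanadate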). The note with it: Recombinant SCP1, Sypro Orange thermal shift Tm; at 40 µM; stronger effect = higher value.
Carboxy-terminal domain RNA polymerase II polypeptide A small phosphatase 1 (Homo sapiens), sequence (Q9GZU7 76-261 limits assumed): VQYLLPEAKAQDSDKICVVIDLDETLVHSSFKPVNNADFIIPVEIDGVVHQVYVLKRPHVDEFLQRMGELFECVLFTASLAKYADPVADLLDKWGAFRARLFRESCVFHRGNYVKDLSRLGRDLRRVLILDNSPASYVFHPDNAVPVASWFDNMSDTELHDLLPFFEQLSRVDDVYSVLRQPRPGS

Sentrin-specific protease 6 (Homo sapiens), sequence (Q9GZR1 628-1112 limits assumed): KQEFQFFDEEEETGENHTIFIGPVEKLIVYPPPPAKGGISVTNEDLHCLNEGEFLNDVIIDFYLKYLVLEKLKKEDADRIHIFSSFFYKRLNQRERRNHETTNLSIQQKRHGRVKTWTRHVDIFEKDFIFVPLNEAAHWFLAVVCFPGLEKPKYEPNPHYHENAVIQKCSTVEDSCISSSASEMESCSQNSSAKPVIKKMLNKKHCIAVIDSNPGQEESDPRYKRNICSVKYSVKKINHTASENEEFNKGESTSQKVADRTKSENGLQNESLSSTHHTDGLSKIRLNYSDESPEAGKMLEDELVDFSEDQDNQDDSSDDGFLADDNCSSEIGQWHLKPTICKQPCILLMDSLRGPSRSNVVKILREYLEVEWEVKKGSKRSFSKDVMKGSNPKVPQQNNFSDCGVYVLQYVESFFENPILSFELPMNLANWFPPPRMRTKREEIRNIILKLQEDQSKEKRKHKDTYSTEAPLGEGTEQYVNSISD
Sentrin-specific protease 8 (Homo sapiens), sequence (Q96LD8 whole entry, looked up, the tested form may be a part): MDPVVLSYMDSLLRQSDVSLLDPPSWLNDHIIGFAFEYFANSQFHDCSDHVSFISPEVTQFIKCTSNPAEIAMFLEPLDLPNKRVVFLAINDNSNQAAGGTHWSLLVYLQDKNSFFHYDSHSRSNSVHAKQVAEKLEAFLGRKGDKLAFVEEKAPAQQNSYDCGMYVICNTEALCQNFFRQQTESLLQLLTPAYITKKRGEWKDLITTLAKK
Tumor necrosis factor receptor superfamily member 10B (Homo sapiens), sequence (O14763 whole entry, looked up): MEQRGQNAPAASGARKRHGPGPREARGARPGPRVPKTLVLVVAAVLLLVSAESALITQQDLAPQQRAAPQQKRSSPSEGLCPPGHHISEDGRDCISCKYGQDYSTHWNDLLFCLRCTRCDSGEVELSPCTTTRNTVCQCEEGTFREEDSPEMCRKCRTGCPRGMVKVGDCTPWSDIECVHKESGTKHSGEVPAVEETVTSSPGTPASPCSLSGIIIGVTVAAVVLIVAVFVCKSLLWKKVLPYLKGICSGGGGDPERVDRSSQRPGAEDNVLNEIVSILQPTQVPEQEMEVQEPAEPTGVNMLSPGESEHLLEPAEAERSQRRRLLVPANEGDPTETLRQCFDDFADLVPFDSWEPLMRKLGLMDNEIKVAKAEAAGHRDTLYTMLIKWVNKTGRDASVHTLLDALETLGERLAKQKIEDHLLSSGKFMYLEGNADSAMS

The term inhibition denotes the change of the read-out against control, counted positive when it falls. As usually defined, the IC50 is the concentration that inhibits the measured activity by half. As for `CC(C)n1cnc2c(NCc3ccccc3)cc(OCC3CCN(C)CC3)cc21`, the inhibition was 57.7% (active) in assay [1]; 75.3% (active) in [2]; 35.5% (inactive) in assay [3]; 6.2% (inactive) in the assay with Caspase-3 (Homo sapiens); -4.2% (inactive) in assay [4]; 78.1% (active) in [5]. In [6], the activation (fluorescence interference) was -0.65% (inactive). For the same molecule, the IC50 in assay [7] is > 100 µM (inactive).
Take `CC[C@]1(C(=O)OC)[C@H]2C(=O)N(Cc3ccccc3)C(=O)[C@H]2[C@H]2CN=C(SCc3ccc(C#N)cc3)N21`: the inhibition in assay [8] is 102% (active).
Turning to `CC(=C/c1ccccc1)/C=N/NC(=O)c1cc(C)oc1C`, the inhibition was 14.3% (inactive) in assay [1]; 46.8% (inactive) in [2]; 23.5% (inactive) in assay [3]; 86.4% (active) in the assay with Caspase-3 (Homo sapiens); -2.7% (inactive) in [4]. Moreover, the activity in assay [9] amounted to 58.5%; in assay [10] it was 63.6%.
On to `O=C(Nc1ccc(Cl)cn1)c1ccc2c(c1)OCCO2`, for which the inhibition in assay [1] is -5.1% (inactive); in assay [2] it was 71.4% (active); in [3] it was 92.9% (active); with Caspase-3 (Homo sapiens), 82.8% (active); in assay [4] it was 76.4% (active). Also, the activity was 67.6% in [9] and 71.8% in [10].
Turning to `Cc1oc2c(c1C(=O)N1CCOCC1)C(=O)c1ccccc1C2=O`, the inhibition is 27.7% (inactive) in assay [1]; 61% (active) in assay [2]; 6% (inactive) in assay [3]; 87.5% (active) with Caspase-3 (Homo sapiens); -2.3% (inactive) in assay [4]; 52.9% (active) in [5]. For the same molecule, the activation (fluorescence interference) in assay [6] was 8.76% (inactive). The IC50 in assay [7] was > 100 µM (inactive).
Regarding `C(=N\Nc1ccc2ccccc2n1)/c1ccc2c(c1)OCO2`, the inhibition is 97.7% (active) in assay [1]; 98.3% (active) in assay [2]; 102% (active) in [3]; 93.2% (active) with Caspase-3 (Homo sapiens); 71.3% (active) in [4]. The figures for the activity in assay [9] and in assay [10] were 51.5% and 31.6%, respectively.
In the case of `COc1cccc(C(=O)Nc2ccc(N3CCCC3)cc2)c1`, the inhibition in assay [1] is 95% (active); in assay [2], 99.7% (active); in assay [3], 104% (active); with Caspase-3 (Homo sapiens) it was 99.5% (active); in assay [4] it was 86.3% (active). The figures for the activity in assay [9] and in assay [10] were 46.8% and 54%, respectively.
`CSc1ccc(/C=N/NC(=O)c2cccc(Cl)c2)cc1`: the inhibition in [1] is 36.6% (inactive); in assay [2] it was 96.5% (active); in [3], 44.1% (inactive); in the assay with Caspase-3 (Homo sapiens), 93.6% (active); in assay [4] it was 40.2% (inactive). Also, the thermal shift relative to vanadate control in assay [11] was 9.78% (active).
As for `CCOc1ccc(-c2nnc(-c3ccco3)o2)cc1`, the inhibition in assay [1] was 5.3% (inactive); in assay [2] it was 72.1% (active); in assay [3], 79% (active); with Caspase-3 (Homo sapiens) it was 73.8% (active); in [4], 15.9% (inactive). For the same molecule, the results for the activity in [9] and in assay [10] were 52.5% and 56.5%, respectively.
With `COc1cccc(NC(=O)[C@H](Cc2c[nH]c3ccccc23)NC(=O)[C@@H]2Cc3ccccc3CN2)c1`, the inhibition in [8] is 98.2% (active).
`CCOc1cc(N2CCOCC2)c(OCC)cc1NC(=O)COc1cccc2cccnc12`: in [8], the inhibition is 92.7% (active).
Take `O=c1c2cc(-c3ccccc3)sc2nc2n1N=C(c1cccs1)CS2`: the inhibition in assay [1] is 11.6% (inactive); in assay [2], 3.2% (inactive); in assay [3] it was -0.5% (inactive); with Caspase-3 (Homo sapiens), 8.2% (inactive); in assay [4], 3.2% (inactive). Besides, the thermal shift relative to vanadate control in assay [11] is 11.4% (active). The activity is 63.5% in assay [9] and 57.9% in assay [10].
